From PubChem BioAssay (NCATS)
Records with an inconclusive call do not appear. Calls of active or inactive are those of the source. The call rests on the fitted dose curve; in most records, active means well fitted cell-killing curve with a large enough effect; inconclusive means small, poorly fitted or top-dose-only effect, or effect the other way; inactive means flat fitted curve, though single readings scatter. Where a SMILES comes first, the peptide text is derived from it. [ ]: non-standard residue; d: D form. dPhe(4-Cl) = N[C@H](Cc1ccc(Cl)cc1)C(=O)O; d2Nal = N[C@H](Cc1ccc2ccccc2c1)C(=O)O; dCit = NC(=O)NCCC[C@@H](N)C(=O)O; d3Pal = N[C@H](Cc1cccnc1)C(=O)O

Legend:
Assay in all cases: Primary qHTS to identify gynecologic anti-cancer compounds using libraries of approved drugs and bioactive compounds (AID 1345084); further: nearly all actives have a fitted effect of over 55% in size
Conditions in all cases: Gynecologic cancer cell panel viability, ATPlite luminescence, 48 h; series mostly up to 57.5 µM
OV90 = tested on: OV90
Procedure, shortened: (§1)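 Measured: luminescence after ATPlite addition (15 min, RT). Exposure: 48 h, 37 C, 5% CO2.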

PA-1 = tested on: PA-1
Procedure, shortened: as §1

Tov-21-G = tested on: Tov-21-G
Procedure, shortened: as §1

Tov112D = tested on: Tov112D
Procedure, shortened: as §1
On the % scale 0 is the no-effect control and ±100 the full control effect; potency means the concentration at half of the fitted maximal effect.

CC1OC(OC2C(OC3C(O[C@H]4CC[C@@]5(C)C(CC[C@]6(C)C5C(=O)C=C5C7CC(C)(C)CC(O)[C@]7(C)CC[C@]56C)C4(C)C)OC(C(=O)O)C(O)C3O)OCC(O)C2O)C(O)C(O)C1O (stereo not given in full)
inactive: activity change, negative = cytotoxicity (OV90) -4.31% [at 11.6 µM] | activity change, negative = cytotoxicity (PA-1) -3.12% [at 11.6 µM] | activity change, negative = cytotoxicity (Tov-21-G) 2.59% [at 11.6 µM] | activity change, negative = cytotoxicity (Tov112D) -1.77% [at 11.6 µM]

CC(C)N(CCCCOCC(=O)NS(C)(=O)=O)c1cnc(-c2ccccc2)c(-c2ccccc2)n1
inactive: Potency (OV90) | Potency (PA-1) | Potency (Tov-21-G) | Potency (Tov112D)

CCC(COC)n1nnc2c(Nc3ccc(OC)cc3C)nc(C)cc21 (stereo not given)
inactive: Potency (OV90) | Potency (PA-1) | Potency (Tov-21-G) | Potency (Tov112D)

NC(=O)c1cnc(NCCc2ccc(O)c(Cl)c2)nc1NCc1ccccc1
inactive: Potency (OV90)
active: Potency (PA-1) 10 µM | Potency (Tov-21-G) 7.94 µM | Potency (Tov112D) 12.6 µM

C=C(C(=O)O)[C@@H]1CC[C@@]2(C)CC[C@H](O)[C@@]2(C(C)=O)C1
inactive: Potency (OV90) | Potency (PA-1) | Potency (Tov-21-G) | Potency (Tov112D)

O=S(=O)(c1ccc(S(=O)(=O)n2cnc3ccccc32)cc1)N1CCCCCC1
inactive: Potency (OV90) | Potency (PA-1) | Potency (Tov-21-G) | Potency (Tov112D)

O=C(Nc1ccccc1)N1CCN(Cc2ccc3ccccc3n2)CC1
inactive: Potency (OV90) | Potency (PA-1) | Potency (Tov-21-G) | Potency (Tov112D)

CCCCOC(=O)NC(=O)C1c2ccccc2Oc2ccccc21
inactive: Potency (OV90) | Potency (PA-1) | Potency (Tov-21-G) | Potency (Tov112D)

CC(C)CCC(=O)CC1c2ccccc2C(=O)N1c1ccc2ccc(Cl)nc2n1 (stereo not given)
inactive: Potency (OV90) | Potency (PA-1) | Potency (Tov-21-G)
active: Potency (Tov112D) 8.91 µM

CN(c1ccccc1CNc1nc(Nc2ccc3c(c2)CC(=O)N3)ncc1C(F)(F)F)S(C)(=O)=O
inactive: Potency (Tov-21-G)
active: Potency (OV90) 8.91 µM | Potency (PA-1) 15.8 µM | Potency (Tov112D) 25.1 µM

C=CC1C(OC2OC(CO)C(O)C(O)C2O)OC=C(C(=O)OC)C1CC(=O)OCC1C(C)C(O)CC1C(CO)COC(=O)CC1C(C(=O)O)=COC(OC2OC(CO)C(O)C(O)C2O)/C1=C\C (stereo not given)
inactive: activity change, negative = cytotoxicity (OV90) 16.4% [at 11.6 µM] | activity change, negative = cytotoxicity (PA-1) -12.5% [at 11.6 µM] | activity change, negative = cytotoxicity (Tov-21-G) -4.06% [at 11.6 µM] | activity change, negative = cytotoxicity (Tov112D) -1.58% [at 11.6 µM]

NCc1c[nH]c(=S)n1[C@@H]1CCc2c(F)cc(F)cc2C1
inactive: Potency (OV90) | Potency (PA-1) | Potency (Tov-21-G) | Potency (Tov112D)

C/C1=C\CC[C@H](C)CCO[C@@H]2O[C@H](CO[C@@H]3OC[C@](O)(COC1=O)[C@H]3O)[C@@H](O)[C@H](O)[C@H]2O
inactive: Potency (OV90) | Potency (PA-1) | Potency (Tov-21-G) | Potency (Tov112D)

C[C@@H]1O[C@@H](O[C@H]2[C@@H]3C=CO[C@@H](O[C@@H]4O[C@H](CO)[C@@H](O)[C@H](O)[C@H]4O)[C@@H]3[C@@]3(CO)O[C@@H]23)[C@H](OC(=O)/C=C/c2ccccc2)[C@H](O)[C@H]1O
inactive: Potency (OV90) | Potency (PA-1) | Potency (Tov-21-G) | Potency (Tov112D)

Cn1c(=O)cc(N2CCCC(N)C2)n(Cc2cc(F)ccc2C#N)c1=O (stereo not given)
inactive: Potency (OV90) | Potency (PA-1) | Potency (Tov-21-G) | Potency (Tov112D)

CC(C)(C)CCN1C[C@@H]2C(CNC(=O)c3cc(Cl)cc(Cl)c3)[C@@H]2C1 (stereo not given in full)
inactive: Potency (OV90) | Potency (PA-1) | Potency (Tov-21-G) | Potency (Tov112D)

CC1CCC2C(C)(C)[C@@H](O)CC[C@]2(C)C12Cc1c(O)cc3c(c1O2)CN(C(CCC(=O)O)C(=O)O)C3=O (stereo not given in full)
inactive: Potency (OV90) | Potency (PA-1) | Potency (Tov-21-G) | Potency (Tov112D)

CO[C@H]1C[C@@H]2CC[C@@H](C)[C@@](O)(O2)C(=O)C(=O)N2CCCC[C@H]2C(=O)O[C@H]([C@H](C)C[C@H]2CC[C@@H](OP(C)(C)=O)[C@H](OC)C2)CC(=O)[C@H](C)/C=C(\C)[C@@H](O)[C@@H](OC)C(=O)[C@H](C)C[C@H](C)/C=C/C=C/C=C/1C
inactive: Potency (OV90) | Potency (PA-1) | Potency (Tov-21-G) | Potency (Tov112D)

CC1(C)CCC2(C(=O)OC3OC(CO)C(O)C(O)C3O)CCC3(C)C(=CCC4C5(C)CCC(O)C(C)(C(=O)O)C5CCC43C)C2C1O (stereo not given)
inactive: Potency (OV90) | Potency (PA-1) | Potency (Tov-21-G) | Potency (Tov112D)

Cc1cccc(C)c1OCc1cc(C(=O)N2CCC(c3ccncc3)CC2)no1
inactive: Potency (OV90) | Potency (PA-1) | Potency (Tov-21-G) | Potency (Tov112D)

CCCOc1ccc(-c2nc(OC)c3ccccc3n2)cc1
inactive: Potency (OV90) | Potency (PA-1) | Potency (Tov-21-G) | Potency (Tov112D)

CO[C@H]1O[C@@H]2O[C@]3(C)CC[C@H]4[C@H](C)CC[C@@H]([C@H]1C)[C@@]24OO3
inactive: Potency (OV90) | Potency (PA-1) | Potency (Tov-21-G) | Potency (Tov112D)

CC(O)/C=C/C1C(C)C(O[C@@H]2O[C@H](CO)[C@@H](O)[C@H](O)[C@H]2O)C(O)CC1(C)C (stereo not given in full)
inactive: Potency (OV90) | Potency (PA-1) | Potency (Tov-21-G) | Potency (Tov112D)

CC(C)C[C@H](CC(=O)NO)C(=O)N[C@@H](Cc1ccc2ccccc2c1)C(=O)N[C@@H](C)C(=O)NCCN
inactive: Potency (OV90) | Potency (PA-1) | Potency (Tov-21-G) | Potency (Tov112D)

CC(=O)N[C@H](Cc1ccc2ccccc2c1)C(=O)N[C@H](Cc1ccc(Cl)cc1)C(=O)N[C@H](Cc1cccnc1)C(=O)N[C@@H](CO)C(=O)N[C@@H](Cc1ccc(O)cc1)C(=O)N[C@H](CCCNC(N)=O)C(=O)N[C@@H](CC(C)C)C(=O)N[C@@H](CCCN=C(N)N)C(=O)N1CCC[C@H]1C(=O)N[C@H](C)C(N)=O (Ac-[d2Nal][dPhe(4-Cl)][d3Pal]SY[dCit]LRP[dA]-NH2)
inactive: Potency (OV90) | Potency (PA-1) | Potency (Tov-21-G) | Potency (Tov112D)
